According to PubChem BioAssay (NCI):
The panel holds about 83,000 compounds, 20% with a hit somewhere; the sample as a whole holds those more often.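 How to read the values: 0–100, growth inhibition (40 = 60% inhibited); 0, no net growth; -100 to 0, cell death (-40 = 40% of starting cells died; -100 = all dead).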 Calls of active or inactive are those of the source. Rule for the calls: active = growth percent below 10; inactive = the rest.

Key:
Assay in all cases: NCI-60 one-dose screen, 48 h (100 = growth as untreated, 0 = no growth, -100 = all killed)
Conditions in all cases: 10 µM unless noted
HCT-15 colon = system: HCT-15 colon
HT29 colon = system: HT29 colon
SNB-19 CNS = system: SNB-19 CNS
U251 CNS = system: U251 CNS
PC-3 prostate = system: PC-3 prostate
SK-MEL-5 melanoma = system: SK-MEL-5 melanoma
UACC-62 melanoma = system: UACC-62 melanoma
LOX IMVI melanoma = system: LOX IMVI melanoma
SK-MEL-28 melanoma = system: SK-MEL-28 melanoma
SNB-75 CNS = system: SNB-75 CNS

Measured: growth

N#Cc1c(-c2ccccc2)cc(-c2ccc(Nc3nc(Nc4ccc(Cl)cc4)nc(Nc4ccc(Cl)cc4)n3)cc2)nc1N
active: HCT-15 colon -38.3% | HT29 colon 9.85% | U251 CNS -35.4% | SK-MEL-5 melanoma -13.8% | LOX IMVI melanoma -88.7% | SK-MEL-28 melanoma -80.9%
inactive: SNB-19 CNS 100% | PC-3 prostate 20.7% | UACC-62 melanoma 54.5%

COC(CC(F)F)c1cn(S(=O)(=O)c2ccc(C)cc2)c2ccccc12 (stereo not drawn)
active: HT29 colon 4.89%
inactive: HCT-15 colon 20% | SNB-19 CNS 29.2% | U251 CNS 19.6% | PC-3 prostate 21.3% | SK-MEL-5 melanoma 34.1% | UACC-62 melanoma 32.1% | LOX IMVI melanoma 40.7% | SK-MEL-28 melanoma 44.7%

O=C(OC(CO)C(=O)NC12CC3CC(CC(C3)C1)C2)c1ccc(Cl)cc1 (stereo not drawn)
inactive: HCT-15 colon 99.4% | HT29 colon 100% | SNB-19 CNS 98.8% | U251 CNS 96.7% | PC-3 prostate 98.6% | SK-MEL-5 melanoma 98.3% | LOX IMVI melanoma 101% | SK-MEL-28 melanoma 108%

NC(=O)c1ccc(-c2c3ccccc3cc3c2ccc2ccccc23)cc1
active: HT29 colon -19.4%
inactive: HCT-15 colon 28.3% | SNB-19 CNS 60.9% | U251 CNS 42.5% | PC-3 prostate 54.4% | SK-MEL-5 melanoma 40.8% | UACC-62 melanoma 33.4% | LOX IMVI melanoma 33.3% | SK-MEL-28 melanoma 60%

c1ccc([P+](c2ccccc2)(c2ccccc2)c2ccc3c4ccc([P+](c5ccccc5)(c5ccccc5)c5ccccc5)c5cccc(c6cccc2c63)c54)cc1
inactive: HCT-15 colon 66.2% | SNB-19 CNS 12.5% | U251 CNS 14% | PC-3 prostate 17.7% | UACC-62 melanoma 15%
active: HT29 colon 8.41% | SK-MEL-5 melanoma -57.6% | LOX IMVI melanoma 3.08% | SK-MEL-28 melanoma 4.81%

Cc1ccc2c(n1)C(=O)C(Br)=C(C1CCCC1)C2=O
inactive: HCT-15 colon 99.5% | HT29 colon 109% | SNB-19 CNS 98.1% | U251 CNS 97.4% | PC-3 prostate 89.9% | SK-MEL-5 melanoma 97.3% | UACC-62 melanoma 98.5% | LOX IMVI melanoma 91.6% | SK-MEL-28 melanoma 117%

Oc1c(I)cc(I)cc1CNCCN(Cc1ccccn1)Cc1ccccn1
inactive: SNB-19 CNS 16.7%
active: HCT-15 colon -30.4% | HT29 colon -37% | U251 CNS -29.1% | PC-3 prostate -41% | SK-MEL-5 melanoma -97% | UACC-62 melanoma -14.3% | LOX IMVI melanoma -64.2% | SK-MEL-28 melanoma -14%

CCCCNC(=O)CC1=C(C)/C(=C/c2[nH]c(-c3ccc[nH]3)cc2OC)N=C1C
inactive: SNB-19 CNS 67.1% | U251 CNS 28.7% | SK-MEL-28 melanoma 31%
active: HCT-15 colon 2.62% | HT29 colon 9.63% | PC-3 prostate 6.07% | SK-MEL-5 melanoma 1.34% | UACC-62 melanoma -28.9% | LOX IMVI melanoma -36.9%

CCOC(=O)c1nn(-c2ccc(S(N)(=O)=O)cc2)c2nc(C)cc(=O)n12
inactive: HCT-15 colon 108% | HT29 colon 109% | SNB-19 CNS 98.8% | U251 CNS 99% | PC-3 prostate 101% | UACC-62 melanoma 99.6% | LOX IMVI melanoma 96.2% | SK-MEL-28 melanoma 119%

O=C(NNC(=O)c1ccc(NC(=O)c2ccccn2)cc1)Nc1ccc([N+](=O)[O-])cc1
inactive: HCT-15 colon 100% | HT29 colon 110% | SNB-75 CNS 81.4% | SNB-19 CNS 83.6% | U251 CNS 78.5% | PC-3 prostate 94.5% | UACC-62 melanoma 94% | LOX IMVI melanoma 105% | SK-MEL-28 melanoma 99%

N#Cc1nc(-c2ccc(Cl)cc2)oc1S(=O)(=O)N1CCN(c2ccc(F)cc2)CC1
inactive: HCT-15 colon 54.3% | HT29 colon 88.5% | SNB-19 CNS 96.4% | U251 CNS 94.6% | PC-3 prostate 96.4% | SK-MEL-5 melanoma 96% | UACC-62 melanoma 100% | LOX IMVI melanoma 29.3% | SK-MEL-28 melanoma 104%

O=S(=O)(NCCCNc1nccc(-c2c(-c3ccc(F)c(O)c3)nc3occn23)n1)c1ccc(Cl)cc1
inactive: HCT-15 colon 73.2% | HT29 colon 54.4% | SNB-19 CNS 97% | U251 CNS 94% | PC-3 prostate 56.8% | SK-MEL-5 melanoma 33.2% | UACC-62 melanoma 11.7% | LOX IMVI melanoma 36.2% | SK-MEL-28 melanoma 30%

COC12C=C/C(=C(/C(=O)OCc3ccncn3)C(=O)CCCCCCCCC3(OC)C=C/C(=C(/C(=O)OCc4ccncn4)C(=O)CCCCCCCC1)O3)O2
inactive: HT29 colon 12.5%
active: HCT-15 colon -28.5% | SNB-19 CNS 7.75% | U251 CNS 0.453% | PC-3 prostate -36.7% | SK-MEL-5 melanoma -88.1% | UACC-62 melanoma -47.4% | LOX IMVI melanoma -54.8% | SK-MEL-28 melanoma -19.2%

CC1(C)CC(=O)C2=C(C1)N(c1ccc(OC(F)(F)F)cc1)C(N)=C(C#N)C2c1ccc(Br)cc1F (stereo not drawn)
inactive: HCT-15 colon 71.4% | HT29 colon 79.7% | SNB-19 CNS 34.4% | U251 CNS 56.2% | PC-3 prostate 51.9% | SK-MEL-5 melanoma 92.9% | UACC-62 melanoma 78.5% | LOX IMVI melanoma 54.5% | SK-MEL-28 melanoma 90.8%

O=S(=O)(Nc1ccc(Cl)c(C(F)(F)F)c1)c1ccc(-c2cnc(C3CC3)o2)cc1
inactive: HCT-15 colon 22.5% | SNB-19 CNS 18.3% | SK-MEL-5 melanoma 18.6% | LOX IMVI melanoma 32.9% | SK-MEL-28 melanoma 19.4%
active: HT29 colon 5.34% | U251 CNS 4.81% | PC-3 prostate 4.35% | UACC-62 melanoma -10.2%
